Compound activity (PubChem BioAssay)
FXN GAA850 act: increases GAA850 frataxin promoter reporter activity | HEK293 lucGAA850 FXN promoter luciferase reporter, 24 h; percent of 10 µM SAHA response | activation, % at 6 µM | 360,000 tested, 0.56% active;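 active means activation above the average of all compounds screened plus 3 SD, cutoff fixed separately per campaign, cut at about 7.5% in these data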;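 further: 0% = DMSO wells and 100% = 10 µM SAHA wells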
AI-2 QS modul: modulates the Vibrio harveyi AI-2 quorum sensing system. Vibrio harveyi JMH597 AI-2 luminescence/OD600 ratio, 9 h; stronger effect = lower value; strain lacks LuxN and CqsS sensors; 0 = neutral-control median. activity change, % at 7.5 µM. 300,000 tested, 0.4% active. AID 2094; in the data active means activity change below about -75%, passing the limit was not always enough;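 further: luminescence divided by OD600 gain over 9 h not by final OD600 alone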
SMARCA2 act: activators of SMARCA2 function; MG213 cells, MMTV-luciferase reporter, dexamethasone, overnight; activation, % at 9.1 µM; 370,000 tested, 1% active; AID 652017; in the data active means activation above about 7.8%;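 further: 0% = vehicle wells and 100% = reference activator wells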
PG9 Ab binder: binds the HIV-1 gp120 antibody PG9; TR-FRET gp120-PG9 antibody binding; inhibition, % at 6.7 µM; 360,000 tested, 0.43% active; AID 624416; in the data active means inhibition above about 8.5%
HSF1 inh: HSF1 inhibition | NIH3T3-HGL HSE-luciferase, MG132-induced, luminescence 8 h; stronger effect = lower value | activity change, negative = inhibition, % at 7.5 µM (by protocol) | 300,000 tested, 0.77% active | AID 2098;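 active means more than half of replicate wells show activity change below -50%, luminescence cut by over half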;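 further: luciferase reports HSF-1 transcriptional activity via heat shock element; 0% = median of DMSO wells and -100% = zero luminescence signal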
HSP90 refold inh: inhibitors of HSP90 luciferase refolding in rabbit reticulocyte lysate | AID 1789 | inhibition, % at 5.6 µM | luciferase refolding luminescence, 3 h | 290,000 tested, 0.91% active;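 active means inhibition above the screen-wide mean plus 3 SD, computed separately per campaign, cut at about 16% in these data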;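 further: 0% = DMSO wells and 100% = 60 µM geldanamycin wells; inhibitors lower the luminescence because luciferase stays unfolded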
SMARCA2 act conf: confirmation of SMARCA2 (BRM) function activators | AID 652260 | shares compounds with SMARCA2 act | activation, % at 9.1 µM | MG213 cells, MMTV-luciferase with dexamethasone, luminescence, overnight; MG213 cells expressing E1A, Rb sequestered; DMSO wells 0%, reference activator 100% | 3,500 tested, 30% active;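 active means activation above its plate's cutoff, the mean activation of tested wells plus 3 SD, cut at about 7.9% in these data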
GAL4-VP16 Luc: counter-screen for SMARCA2 activators: GAL4-VP16 luciferase reporter activation. 3,500 tested, 41% active. HEK293 GAL4-VP16 pG5luc reporter, luciferase luminescence; scaled: DMSO wells 0%, SAHA wells 100%. shares compounds with SMARCA2 act. activation, % at 9.1 µM. AID 686939;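 active means activation above the solvent-only control well mean plus 3 SD, averaged across control plates, cut at about 5.2% in these data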
* hit, by the source's call; i = inactive; · = no result given. Rows were chosen to be rich in hits. Some 3.4% of all compounds tested hit in one or more screens of this group.

SMILES	FXN GAA850 act	AI-2 QS modul	SMARCA2 act	PG9 Ab binder	HSF1 inh	HSP90 refold inh	SMARCA2 act conf	GAL4-VP16 Luc
N=c1c2ccccc2nc2n1CCCCCCC2	0	·	9.0*	-3	·	·	3	2
Cc1ccc(-c2cc(C(=O)NN=Cc3sccc3C)[nH]n2)cc1C	·	·	-5	·	·	·	·	·
Cc1cc(C(=O)OCC(=O)c2ccc3c(c2)OCCO3)c(C)o1	2	-24	8.1*	-2	10	2	7	2
OCC1COC(c2ccccc2)=N1 (configuration not stated)	·	·	2	1	·	·	·	·
CC(C)OP(=O)(O)C(C)NC(=O)OCc1ccccc1 (configuration not stated)	·	·	-2	·	·	·	·	·
Cc1ccccc1OCC(=O)NC1=NCCS1	2	25	9.0*	-3	5	2	7	12*
CC(=O)NC(CC(=O)NC1CCCc2ccccc21)c1ccccc1 (configuration not stated)	0	18	8.0*	0	-1	2	-1	-1
c1ccc(-c2ncc3c(ccc4ccccc43)n2)cc1	2	13	9.1*	0	-8	-1	2	5.1*
c1cnc(SCC2CCCCC2)c(-c2nc3ccccc3[nH]2)c1	·	·	5	·	·	·	·	·
Nc1c(Cl)c(Cl)nc(C(=O)OCC(=O)N2CCCC2=O)c1Cl	-3	42	0	-1	0	·	·	·
O=C(CSC1=NCCS1)N1CCc2ccccc21	3	22	8.1*	-1	25	5	12*	8.4*
COCC(C)NC(=O)c1noc2c1CCc1cc(OC)ccc1-2 (configuration not stated)	4	13	9.7*	-1	49	3	3	11*
CCc1ccc(C(=O)Nc2cccc(-c3nn[nH]n3)c2)s1	1	5	9.2*	-1	-3	2	-1	2
CN(C(=O)c1ccco1)c1nc(-c2ccc(F)cc2)cs1	6	·	9.3*	8	36	-1	8.0*	7.6*
Cn1cccc1C(=O)OCc1cc(-c2ccco2)on1	6	·	8.4*	-2	·	·	4	5.4*
C/C=C/c1ccc(OCCCCOc2ccccc2C(C)=O)c(OC)c1	0	35	-1	0	-5	-1	·	·
Cc1ccc(NC(=O)OC2CC3CC2[C@H]2CCCCN2[C@H]3C)cc1 (some centres not stated)	·	·	-2	·	·	·	·	·
COc1cc(Nc2cc(C)n(-c3ccc(Cl)c(OC)c3)c(=O)c2)ccc1Cl	·	·	-4	0	·	·	·	·
Cc1nn(-c2cccc(C(F)(F)F)c2)c(Cl)c1/C=N/Nc1cccc(C(=O)O)c1	4	12	12*	-1	-73*	11	10*	16*
CNc1cccc(-c2ccc(C(=O)N3CCOCC3)cc2)n1	2	·	10*	-1	·	·	8	0
CC(=O)c1ccc(Sc2nnnn2-c2ccccc2)c([N+](=O)[O-])c1	-8	27	8.6*	-3	-32	-5	8	2
C/C(=N\NC(=O)c1cccs1)c1cccnc1	5	16	8.4*	-2	5	-4	0	1
O=C(N[C@H](C(=O)N1CCC[C@H]1C(=O)NCCc1ccccc1Cl)c1ccccc1)c1cccs1	·	·	1	2	·	·	·	·
O=C(NCCc1ccccc1Cl)[C@@H]1CCCN1C(=O)[C@@H](NC(=O)N1CCOCC1)c1ccccc1	·	·	-4	-3	·	·	·	·
O=C(COc1ccc(F)cc1Br)N1CCc2ccccc21	4	0	12*	0	23	0	6	14*
SMILES	FXN GAA850 act	AI-2 QS modul	SMARCA2 act	PG9 Ab binder	HSF1 inh	HSP90 refold inh	SMARCA2 act conf	GAL4-VP16 Luc
Fc1ccc(Oc2nc(-c3ccccn3)nc3ccccc23)cc1	5	7	9.0*	0	19	8	-5	3
CCOc1ccc(N(CC(=O)Nc2c(C)n(C)n(-c3ccccc3)c2=O)S(=O)(=O)c2cccs2)cc1	·	·	-5	·	·	·	·	·
O=C(/C=C(\Nc1ccc(Br)c(F)c1)c1ccccc1)c1ccccc1	·	·	3	0	·	·	·	·
CC(c1c[nH]c2ccccc12)c1cn(C)c2ccccc12 (configuration not stated)	·	·	-4	·	·	·	·	·
CCOC(=O)C1=C(C)N=c2s/c(=C3\C(=O)Nc4ccccc43)c(=O)n2C1c1ccc2c(c1)OCO2 (configuration not stated)	1	28	11*	0	-2	0	-2	0
C/C(Nc1cccc(F)c1)=C(/C#N)C(N)=O	0	6	8.3*	-2	1	2	-3	0
CN(CCCNC(=O)CCCOc1cc(=O)n(C)c2ccccc12)Cc1ccccc1	-1	7	9.6*	-2	5	3	2	3
CN1C(=O)[C@@]2(C3=C(CCCC3=O)OC3=C2C(=O)CC(C)(C)C3)c2ccccc21	·	·	-3	0	·	·	·	·
CCN1C(=O)N[C@H]2C[C@@H](c3ccccc3)[C@@H](C)[C@@H](C(=O)N3CCCC3)C[C@H]21	·	·	-4	1	·	·	·	·
COc1ccc(C#Cc2ccc3c(c2)O[C@H](CN(C)S(=O)(=O)c2ccccc2F)[C@H](C)CN([C@H](C)CO)S3(=O)=O)cc1	·	·	-5	-1	·	·	·	·
CCN1CCN(CCOc2cccc(Oc3ccccc3)c2)CC1	1	28	8.0*	-2	2	-3	-3	1
O=C(CN1C(=O)CSc2ccccc21)NC1CCCC1	-2	6	8.3*	-1	-3	2	0	0
CC/C=C\[C@H](O)[C@H](O)C1=C(C)C(=O)[C@]2(O1)C(=O)N[C@@](OC)(C(=O)c1ccccc1)[C@@H]2O	·	·	-2	·	·	·	·	·
Cc1cc(C(=O)Cn2nc(C(=O)O)c3ccccc3c2=O)c(C)n1C1CC1	2	4	0	-1	2	6	·	·
Cc1ccc(Nc2nc(COC(=O)COc3ccc(C=O)cc3)cs2)cc1	0	32	9.8*	-1	-7	1	8.1*	9.0*
C[C@@H]1CN([C@@H](C)CO)C(=O)CCCn2nncc2CO[C@@H]1CN(C)S(=O)(=O)c1cn(C)cn1	2	·	-5	-2	·	·	·	·
Nc1ccccc1SCC(=O)N1CCc2ccccc21	0	-12	5	-2	-8	-3	·	·
Cc1nn(-c2ccccc2)c2sc(C(=O)N3CCN(C(c4ccccc4)c4ccc(Cl)cc4)CC3)cc12 (configuration not stated)	·	·	0	·	·	·	·	·
O=C(/C=C/c1ccc(Cl)cc1)Nc1cc(S(=O)(=O)N2CCOCC2)ccc1N1CCOCC1	1	·	8.2*	0	·	·	2	0
COc1ccc(/C=N\NC(=O)C2CCCC2)cc1Br	4	-2	9.0*	0	2	-1	7	4
Cc1cc(Br)cn2c(Cc3cccc(F)c3)c(-c3ccco3)nc12	·	·	2	2	·	·	·	·
